Results as given in the supplement of paper PMC10981050.
Several values for one entry are separate records, joined by “and”; a condition that tells them apart may be missing. Equal entries are not always repeated. Structures can show the parent of a compound that is named as a salt.

Legend:
Assay in all cases: cell viability relative to vehicle control; higher = less cytotoxic
Details in all cases: 10 µM
K562 = system: K562
Summary of the method: (§1)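 Mutant clones made by CRISPR editing and their isogenic wild-type counterparts, from four leukaemia lines, were exposed to a single 10 µM dose of each library compound for 48 h. The supernatant was then removed and CellTiter-Glo luminescence was read. Viability was reported as percent of the on-plate vehicle control.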

MARIMO = system: MARIMO
Summary of the method: as §1

MOLM14 = system: MOLM14
Summary of the method: as §1

OCI-AML2 = system: OCI-AML2
Summary of the method: as §1

SMILES	cell viability (K562; SRSF2 genotype: SRSF2 P95H/wt)	cell viability (K562; SRSF2 genotype: SRSF2 wt/wt) [%]	cell viability (MARIMO; SRSF2 genotype: SRSF2 P95H/wt) [%]	cell viability (MARIMO; SRSF2 genotype: SRSF2 wt/wt) [%]	cell viability (MOLM14; SRSF2 genotype: SRSF2 P95H/wt) [%]	cell viability (MOLM14; SRSF2 genotype: SRSF2 wt/wt) [%]	cell viability (OCI-AML2; SRSF2 genotype: P95H/wt) [%]	cell viability (OCI-AML2; SRSF2 genotype: wt/wt) [%]
COc1ccc2[nH]cc(CCNC(C)=O)c2c1 [Melatonin]	104% and 109%	100	109	101	103	105	118	103
CC(C)(O)CC[C@@H](O)[C@](C)(O)[C@H]1CC[C@@]2(O)C3=CC(=O)[C@@H]4C[C@@H](O)[C@@H](O)C[C@]4(C)[C@H]3CC[C@]12C [20-Hydroxyecdysone]	104% and 98.5%	102	109	107	106	106	101	111
CC(=O)OCC1=C(C(=O)O)N2C(=O)[C@@H](NC(=O)CSc3ccncc3)[C@H]2SC1 [cephapirin sodium]	102% and 105%	105	106	107	99.5	105	117	101
C=C(C)[C@@H]1CC[C@]2(C(=O)O)CC[C@]3(C)[C@H](CC[C@@H]4[C@@]5(C)CC[C@H](O)[C@@](C)(CO)[C@@H]5CC[C@]43C)[C@@H]12 [23-Hydroxybetulinic acid]	93.7% and 96.8%	91.1	96.6	107	100	103	103	109
COc1ccc(C(=O)C2CCN(CC(=O)N(Cc3nc4c(c(=O)[nH]3)COCC4)CC3CC3)CC2)cc1	110% and 104%	102	108	110	109	102	98.8	109
CCCCCCCCCC(C)O (stereo not given) [2-Undecanol]	109% and 107%	105	111	102	110	108	110	105
Cc1nccn1CC1CCc2c(c3ccccc3n2C)C1=O (stereo not given) [Ondansetron hydrochloride (Zofran)]	96.1% and 89.4%	93.8	88.4	95.6	102	98.9	95.5	101
CC(C)(C)c1nc(-c2cccc(NS(=O)(=O)c3c(F)cccc3F)c2F)c(-c2ccnc(N)n2)s1	90.3% and 101%	84.3	78.5	75.8	73.6	68.2	93.2	83.9
C[C@H](O)[C@H](O)[C@@H](O)[C@@H](O)C=O [L (+)-Rhamnose Monohydrate]	99.9% and 97.2%	100	102	106	99	105	99.3	94.1
CC(C)(CO)n1cc(C(=O)c2cncc(NC(=O)Cc3ccc(Cl)cn3)c2)c2cnc(N)nc21	104%	111	115	109	64.3	76.5	107	93.4
CC(=O)N1CCN(c2ccc(OCC3COC(Cn4ccnc4)(c4ccc(Cl)cc4Cl)O3)cc2)CC1 (stereo not given) [Ketoconazole]	56.2% and 70.5%	62.4	34.9	26.1	40.9	26.2	32	30.8
CCCCCCCCCCCCCCCCO [1-Hexadecanol]	102% and 92.5%	98.6	100	109	101	103	94.5	116
N=C1S/C(=C\c2ccc(-c3ccc4c(c3)C(=O)NC4=O)o2)C(=O)N1c1ccc(Br)cc1 [Bioymifi]	95.1% and 88.2%	87.4	99	101	90.1	93.1	96.6	93.1
OCc1ccc(O)cc1 [4-Hydroxybenzyl alcohol]	108% and 106%	111	98	112	108	109	111	95.3
NC1(C(=O)N[C@@H](CCO)c2ccc(Cl)cc2)CCN(c2ncnc3[nH]ccc23)CC1	82.6% and 83.6%	79	66.6	67.1	28.5	33.3	59.8	55.8
CCCCCCCCCCCCCc1cccc(O)c1C(=O)O [Ginkgolic Acid (C130)]	108% and 100%	108	103	107	104	110	102	103
CC1=C(C/C=C(\C)CCC[C@H](C)CCC[C@H](C)CCCC(C)C)C(=O)c2ccccc2C1=O [Vitamin K1]	101% and 88.9%	93.7	92.4	107	88.2	98	90.7	106
Cc1cc(=O)n(-c2ccccc2)n1C [Antipyrine]	97.8% and 87.7%	82.7	86.2	95.4	88.1	87.4	84.8	93.4
Cc1ccc(C(=O)O)c(O)c1 [4-Methylsalicylic acid]	107% and 102%	103	108	111	99.7	109	99.3	95.5
CC1OC(OC2C(CO)OC(OCC3OC(OC(=O)C45CCC(C)(C)CC4C4=CCC6C7(C)CCC(OC8OCC(O)C(O)C8O)C(C)(CO)C7CCC6(C)C4(C)CC5)C(O)C(O)C3O)C(O)C2O)C(O)C(O)C1O (stereo not given) [Hederacoside D]	98.3% and 104%	101	95.7	103	105	99.3	97	103

SMILES	cell viability (K562; SRSF2 genotype: SRSF2 P95H/wt)	cell viability (K562; SRSF2 genotype: SRSF2 wt/wt) [%]	cell viability (MARIMO; SRSF2 genotype: SRSF2 P95H/wt) [%]	cell viability (MARIMO; SRSF2 genotype: SRSF2 wt/wt) [%]	cell viability (MOLM14; SRSF2 genotype: SRSF2 P95H/wt) [%]	cell viability (MOLM14; SRSF2 genotype: SRSF2 wt/wt) [%]	cell viability (OCI-AML2; SRSF2 genotype: P95H/wt) [%]	cell viability (OCI-AML2; SRSF2 genotype: wt/wt) [%]
CC(C)(C(=O)O)c1ccc(C(O)CCCN2CCC(C(O)(c3ccccc3)c3ccccc3)CC2)cc1 (stereo not given) [Fexofenadine HCl]	99.1% and 98.7%	101	95.9	103	100	101	94.1	110
COc1cc(C=O)cc(OC)c1O [Syringaldehyde]	110% and 99.8%	96	102	112	99.2	105	94.8	114
O=C(O)/C=C/c1ccc(O)c(O)c1 [Caffeic acid]	99.1% and 100%	94.3	94.2	105	97.7	101	76.2	92.7
Cc1cnc(-c2cc(N3CCN(C(=O)CCS(C)(=O)=O)CC3)ncc2Cl)c(C)c1	98.7% and 98.8%	96.3	101	110	100	104	96.2	105
C[C@@H](Nc1nc(N[C@H](C)C(F)(F)F)nc(-c2cccc(Cl)n2)n1)C(F)(F)F [Vorasidenib (AG-881)]	91.3% and 90.9%	84.7	88.3	105	89	85.3	104	98.3
CC(NC(=O)c1ccccc1/N=C/c1c(O)ccc2ccccc12)c1ccccc1 (stereo not given) [Sirtinol]	93% and 101%	103	102	98.7	94.7	101	103	102
O=c1[nH]cc(F)c(=O)[nH]1 [Adrucil (Fluorouracil)]	92.3% and 90%	74.5	68.5	67.4	37.5	26.1	49.1	55.1
COc1ccc(CCc2cc(OC)c(OC)c(OC)c2)cc1O [Erianin]	10.3% and 30.2%	25.3	6.09	6.67	1.16	1.16	1.03	2.9
CO[C@H]1/C=C/O[C@@]2(C)Oc3c(C)c(O)c4c(O)c(cc(O)c4c3C2=O)NC(=O)/C(C)=C\C=C\[C@H](C)[C@H](O)[C@@H](C)[C@@H](O)[C@@H](C)[C@H](OC(C)=O)[C@@H]1C [Rifamycin sodium salt]	35.1% and 16.3%	13	4.5	7.05	0.49	0.44	0.38	0.42
CC(C)=CCC[C@](C)(O[C@@H]1O[C@H](CO)[C@@H](O)[C@H](O)[C@H]1O)[C@H]1CC[C@]2(C)[C@@H]1[C@H](O)C[C@@H]1[C@@]3(C)CC[C@H](O)C(C)(C)[C@@H]3[C@@H](O[C@@H]3O[C@H](CO)[C@@H](O)[C@H](O)[C@H]3O[C@@H]3O[C@@H](C)[C@H](O)[C@@H](O)[C@H]3O)C[C@]12C [Ginsenoside Re]	103% and 101%	101	99.2	105	101	106	97.4	107
C[C@@H]1CC(=O)Nc2cccc(-c3ccc4c(c3)c(-c3cnn(C)c3)nn4C)c2N1	80.2% and 77.7%	81.6	55.1	49.1	32.5	35.8	32.6	47.2
CC(C)C(=O)Oc1ccc(CO)cc1[C@H](CCN(C(C)C)C(C)C)c1ccccc1 [Fesoterodine Fumarate]	97.2% and 107%	102	91.7	98.4	102	104	113	98
CCOC(=O)C1=C[C@]2(CC)CCCN3CCc4c(n1c1ccccc41)[C@@H]32 [Vinpocetine (Cavinton)]	93.6% and 101%	95.6	96.5	110	101	101	89.5	101
CCN(CC)c1ccc2cc(-c3nc4ccccc4s3)c(=O)oc2c1 [Coumarin 6]	106% and 105%	102	106	112	108	107	101	108
COc1ccc([C@]2(C#N)CC[C@@H](C(=O)O)CC2)cc1OC1CCCC1	96.5% and 91.9%	99.1	93.8	110	94.8	100	95.6	102
CCc1ccc(C(=O)C(C)CN2CCCCC2)cc1 (stereo not given) [Eperisone hydrochloride]	91.5% and 94.7%	93.1	81.3	95.5	38.1	70	33.5	47.8
CO/N=C1\C[C@]2(C[C@@H]3C[C@@H](C/C=C(\C)C[C@@H](C)/C=C/C=C4\CO[C@@H]5[C@H](O)C(C)=C[C@@H](C(=O)O3)[C@]45O)O2)O[C@H](/C(C)=C/C(C)C)[C@H]1C [Moxidectin]	59.6% and 63.5%	66.4	54.6	67.3	46.9	53.3	40.1	25.3
O=C(Nc1ccc2c(O)cc(S(=O)(=O)O)cc2c1)Nc1ccc2c(O)cc(S(=O)(=O)O)cc2c1	103% and 108%	99.1	110	101	101	104	112	111
CC1=C(C(=O)OC(C)C)C(c2cccc([N+](=O)[O-])c2)C(C(=O)OC2CN(C(c3ccccc3)c3ccccc3)C2)=C(N)N1 (stereo not given) [Azelnidipine]	74.3% and 58.4%	58.8	58.1	80.1	82.1	82.3	71.3	58
CCCNS(=O)(=O)Nc1ncnc(OCCOc2ncc(Br)cn2)c1-c1ccc(Br)cc1 [Macitentan]	104% and 105%	96.8	100	118	103	110	102	110
